Reference: PubChem BioAssay (EPA / NIEHS)
Activity calls are given as the source filed them. How the source made its calls: active means hit-call score of the fitted dose curve at least 0.9, where 1 is the maximum; inactive means score below 0.9.

Assays:
[1] = ATG_E_Box_CIS: Attagene CIS-FACTORIAL HepG2 Assay for human Enhancer Box (E-box) (AID 2282936); details: HepG2 E-box cis-reporter transcription, actives raise or lower the signal
Outline: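 Transiently transfected HepG2, endogenous TF-driven reporters, 24 h dosing. Readout: RT-PCR plus capillary electrophoresis of fluorescent reporter fragments. Gain or loss of signal fitted bidirectionally against DMSO baseline.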

[2] = ATG_M_61_CIS: Attagene CIS-FACTORIAL HepG2 Assay for M61 Transcription Factor (Internal Marker) (AID 2282937); details: HepG2 Attagene CIS-FACTORIAL M61 internal marker reporter; actives raise or lower the signal
Outline: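 Fluorescence from labelled cDNA fragments, separated by capillary electrophoresis, quantifies reporter induction. HepG2 cells bearing transiently transfected cis-promoter MRTUs were incubated with test chemical for 24 h; DMSO defined baseline for gain/loss fitting.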

[3] = ATG_EGR_CIS: Attagene CIS-FACTORIAL HepG2 Assay for human Early Growth Response 1 (EGR1) (AID 2282938); details: HepG2 Attagene CIS-FACTORIAL EGR reporter mRNA; actives raise or lower the signal
Outline: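 Cell-based multiplex transcription assay: HepG2 carrying transfected cis-element reporter units, 24 h chemical treatment. Fluorescence from capillary electrophoresis of RT-PCR products gives mRNA levels; fitting is bidirectional relative to DMSO.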

[4] = ATG_M_19_CIS: Attagene CIS-FACTORIAL HepG2 Assay for M19 Transcription Factor (Internal Marker) (AID 2282939); details: HepG2 Attagene CIS-FACTORIAL M19 internal marker reporter; actives raise or lower the signal
Outline: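 Background-control endpoint from a multiplexed HepG2 reporter panel. Cells carrying cis-regulated reporter constructs are treated 24 h, then reporter transcripts are amplified, fluorescently labelled and sized by capillary electrophoresis. DMSO defines baseline.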

[5] = ATG_ERE_CIS: Attagene CIS-FACTORIAL HepG2 Assay for Estrogen Response Element (ERE) (AID 2282940); details: HepG2 ERE cis-reporter, Attagene RNA transcript; actives raise or lower the signal
Outline: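 Cells used were human hepatoma HepG2, transfected with multiple reporter transcription units under cis-regulatory promoters. Reporter mRNA, read 24 h post-dosing via fluorescent RT-PCR products on capillary electrophoresis, was fitted bidirectionally relative to DMSO.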

[6] = ATG_Ets_CIS: Attagene CIS-FACTORIAL HepG2 Assay for human Erythroblast Transformation Specific (ETS) (AID 2282941); details: HepG2 ETS cis-reporter transcription, actives raise or lower the signal
Outline: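 Bidirectional fit versus DMSO of reporter mRNA signal, detected by RT-PCR and capillary electrophoresis in HepG2 cells transiently transfected with cis-element reporters and dosed 24 h.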

[7] = molecular target: Hepatocyte nuclear factor 3-beta (Homo sapiens) (UniProt Q9Y261); test: ATG_FoxA2_CIS: Attagene CIS-FACTORIAL HepG2 Assay for human Forkhead box A2 (FOXA2) (AID 2282942); details: HepG2 cis-reporter transcription factor activity, 24 h; actives raise or lower the signal
Sequence of Hepatocyte nuclear factor 3-beta (Homo sapiens) (Q9Y261 whole entry, looked up): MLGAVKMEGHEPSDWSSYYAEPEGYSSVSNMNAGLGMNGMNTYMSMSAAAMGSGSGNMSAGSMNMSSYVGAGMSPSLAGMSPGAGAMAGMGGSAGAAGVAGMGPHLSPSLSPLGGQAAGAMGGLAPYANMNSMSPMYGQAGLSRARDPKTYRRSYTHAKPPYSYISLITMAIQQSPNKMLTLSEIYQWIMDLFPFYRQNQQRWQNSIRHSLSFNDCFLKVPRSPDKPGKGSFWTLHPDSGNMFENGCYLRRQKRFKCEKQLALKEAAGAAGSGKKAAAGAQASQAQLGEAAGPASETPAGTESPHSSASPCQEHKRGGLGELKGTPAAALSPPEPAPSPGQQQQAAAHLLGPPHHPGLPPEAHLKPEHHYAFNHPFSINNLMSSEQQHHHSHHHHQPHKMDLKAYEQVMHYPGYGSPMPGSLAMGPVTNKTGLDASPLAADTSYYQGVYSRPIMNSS
Outline: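 In transiently transfected human HepG2 cells, promoter-driven reporter mRNA levels after 24 h chemical exposure are determined via RT-PCR with capillary electrophoresis. DMSO serves as baseline for bidirectional fitting.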

[8] = ATG_FoxO_CIS: Attagene CIS-FACTORIAL HepG2 Assay for human Forkhead box O (FoxO) (AID 2282943); details: HepG2 Attagene cis-reporter, FoxO element, mRNA; actives raise or lower the signal
Outline: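 Transfected HepG2 reporter cells exposed to test chemical for 24 h; reporter RNA measured by reverse transcription, PCR and fluorescent capillary electrophoresis; curves fitted for increases and decreases against DMSO.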

[9] = ATG_GATA_CIS: Attagene CIS-FACTORIAL HepG2 Assay for human GATA Binding Protein (AID 2282944); details: HepG2 GATA cis-element reporter, Attagene multiplex mRNA; actives raise or lower the signal
Outline: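 Endogenous transcription factor activity was captured through cis-promoter-driven reporters in transfected HepG2 cells. After 24 h exposure, reporter transcripts were quantified by RT-PCR with fluorescent capillary electrophoresis, and responses fitted both directions against DMSO.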

Compound | outcome [1] | outcome [2] | outcome [3] | outcome [4] | outcome [5] | outcome [6] | outcome [7] | outcome [8] | outcome [9] | AC50 [5] | AC50 [1] | AC50 [3] | AC50 [8] | AC50 [7]
O=C1CCC(=O)N1 | inactive | inactive | inactive | inactive | inactive | inactive | inactive | inactive | inactive | – | – | – | – | –
CCCCCCCCOC(=O)c1ccc(O)cc1 | inactive | inactive | inactive | inactive | – | inactive | inactive | inactive | inactive | 5.12 µM (active) | – | – | – | –
C=CC(=O)OCC(CO)(COC(=O)C=C)COC(=O)C=C | – | inactive | – | inactive | inactive | inactive | – | – | – | – | 22.2 µM (active) | 5.52 µM (active) | 13.4 µM (active) | –
CCc1cccc(O)c1 | inactive | inactive | inactive | – | inactive | inactive | inactive | inactive | inactive | – | – | – | – | –
COc1ccc(OC)cc1 | inactive | inactive | inactive | inactive | inactive | inactive | inactive | inactive | inactive | – | – | – | – | –
COc1cc(OC)c2ccc(=O)oc2c1 | inactive | inactive | inactive | inactive | inactive | inactive | inactive | inactive | inactive | – | – | – | – | –
CC(=O)C1C(=O)C=C(C)OC1=O (stereo not drawn) | inactive | inactive | inactive | inactive | inactive | inactive | inactive | inactive | inactive | – | – | – | – | –
CC(=O)CCc1ccc(O)cc1 | inactive | inactive | inactive | inactive | inactive | inactive | inactive | inactive | inactive | – | – | – | – | –
CCC(CC)CO | inactive | inactive | inactive | inactive | inactive | inactive | inactive | inactive | inactive | – | – | – | – | –
CC(C)N(c1ccccc1)C(C)C | inactive | inactive | inactive | inactive | inactive | inactive | – | inactive | inactive | – | – | – | – | –
O=C(O)c1cc2ccccc2cc1O | inactive | inactive | inactive | inactive | – | inactive | inactive | inactive | inactive | – | – | – | – | –
CC(C)Cc1ccc(C(C)C(=O)O)cc1 (stereo not drawn) | inactive | inactive | inactive | inactive | – | inactive | inactive | inactive | inactive | 10.6 µM (active) | – | – | – | –
CCCCOCCOCCO | inactive | inactive | inactive | inactive | inactive | inactive | inactive | inactive | inactive | – | – | – | – | –
CC(=O)c1ccc(O)cc1 | inactive | inactive | inactive | – | – | inactive | inactive | inactive | inactive | – | – | – | – | –
CCCCC/C=C\C=C\C(=O)OCC | inactive | inactive | – | inactive | – | inactive | – | inactive | inactive | – | – | 58.3 µM (active) | – | 71.5 µM (active)
CC(=O)CCC=C(C)CCC=C(C)C | inactive | inactive | inactive | inactive | inactive | inactive | inactive | inactive | inactive | – | – | – | – | –

Compound | outcome [1] | outcome [2] | outcome [3] | outcome [4] | outcome [5] | outcome [6] | outcome [7] | outcome [8] | outcome [9] | AC50 [5] | AC50 [1] | AC50 [3] | AC50 [8] | AC50 [7]
C1COCO1 | inactive | inactive | inactive | inactive | inactive | inactive | inactive | inactive | inactive | – | – | – | – | –
CC1=CC[C@@H](C(C)(C)O)CC1 | inactive | inactive | inactive | – | inactive | inactive | inactive | inactive | inactive | – | – | – | – | –
CCCCCCC(O)CCOC(C)=O (stereo not drawn) | inactive | inactive | inactive | inactive | inactive | inactive | inactive | inactive | inactive | – | – | – | – | –
CCCCCC#CC(=O)OC | inactive | inactive | inactive | inactive | inactive | inactive | inactive | inactive | inactive | – | – | – | – | –
CC(C)(C)c1ccc(S)cc1 | inactive | inactive | inactive | inactive | inactive | inactive | inactive | inactive | inactive | – | – | – | – | –
CCCCCCCCCOS(=O)(=O)O | inactive | inactive | inactive | – | – | inactive | – | inactive | inactive | – | – | – | – | –
CC(=O)OC/C=C(C)/C=C/C=C(C)/C=C/C1=C(C)CCCC1(C)C | inactive | inactive | – | – | inactive | inactive | inactive | inactive | inactive | – | – | 122 µM (active) | – | –
FC(F)(F)c1ccc(Cl)c(Cl)c1 | inactive | inactive | inactive | inactive | – | inactive | inactive | inactive | inactive | – | – | – | – | –
CCC(=O)OC(C)(C)C1CC=C(C)CC1 (stereo not drawn) | inactive | inactive | inactive | inactive | – | inactive | inactive | inactive | inactive | 100 µM (active) | – | – | – | –
C[N+](C)(C)CCO | inactive | inactive | inactive | inactive | inactive | inactive | inactive | inactive | inactive | – | – | – | – | –
COc1ccc2[nH]cc(CCNC(C)=O)c2c1 | inactive | inactive | inactive | – | inactive | inactive | – | inactive | – | – | – | – | – | –
O=S(=O)(O)c1cc(S(=O)(=O)O)c2c(N=Nc3ccccc3)c(O)ccc2c1 | inactive | inactive | inactive | inactive | inactive | inactive | – | inactive | inactive | – | – | – | – | –
CC(C)(CO)CO | inactive | inactive | inactive | – | – | inactive | inactive | inactive | inactive | – | – | – | – | –
NC(=O)c1c(Cl)cccc1Cl | inactive | inactive | inactive | inactive | inactive | inactive | inactive | inactive | inactive | – | – | – | – | –
CC1=CC[C@@H]2C[C@H]1C2(C)C | inactive | inactive | inactive | inactive | – | inactive | inactive | inactive | inactive | – | – | – | – | –
